Each structure is given as a SMILES string. Counter-ions that a name gives are not always drawn.

This assay has as its system Vero E6 infected with SARS-CoV-2. Kind of assay: inhibition of SARS-CoV-2 cytopathic effect; higher = more antiviral protection, active = above 15. Conditions: 100 nM; 48 h. (Protection from cytopathic effect is a common read-out in antiviral testing.)
On to `CS(=O)(=O)c1ccc(Cn2c3c(c4cc(F)cc(F)c42)CCCC3CC(=O)O)cc1` (stereo not given), for which the “inhibition of SARS-CoV-2 cytopathic effect” value (from here on “inhibition”) was -0.12% (inactive).
As for `COc1ccc(CC(C)NCC(O)c2ccc(O)c(NC=O)c2)cc1` (stereo not given) [formoterol], the “inhibition” value is 1.69% (inactive).
As to `Brc1ccc(NC2C3CC4CC(C3)CC2C4)cc1` (stereo not given) [bromantan], the “inhibition” value was -0.8% (inactive).
For the molecule `O=[N+]([O-])c1cc(Cl)ccc1S(=O)(=O)N1CCN(Cc2ccccc2)CC1`, the “inhibition” value was -0.96% (inactive).
For `c1cc(Nc2cc(C3CC3)n[nH]2)nc(Nc2ccc3[nH]cnc3c2)n1`, the “inhibition” value was -0.35% (inactive).
The value for `Oc1cc2c(cc1O)[C@@H]1c3ccc(O)c(O)c3OC[C@]1(O)C2` [hematoxylin] was 0.48% (inactive); that for `C=CC1=C(C)C2=CC3=NC(=C(CC(=O)O)C4=NC(=C(C)C4=C(O)O)C=c4[nH]c(c(C)c4CC)=CC1=N2)C(CCC(=O)O)C3C` (stereo not given) [chlorophyllin] was -0.92% (inactive).
Regarding `CC(C)COc1ccc(CNC(=O)N(Cc2ccc(F)cc2)C2CCN(C)CC2)cc1` [pimavanserin], the “inhibition” value was 0.2% (inactive).
For `CCCCc1ccc(O)cc1O` [rucinol], the “inhibition” value is 2.12% (inactive).
`CC(C)(N)CC12CC3CC(CC(C3)C1)C2` [somantadine]: the “inhibition” value is -0.66% (inactive).
The value for `O=C1CN(/N=C/c2ccc([N+](=O)[O-])o2)C(=O)N1` [nitrofurantoin] was 0.43% (inactive).
On to `Cc1c(CC(C)(C)C(=O)O)n(Cc2ccc(Cl)cc2)c2ccc(F)cc12`, for which the “inhibition” value was 4.56% (inactive).
Take `C[C@@H]1[C@H](O)[C@@H](C)/C=C/C=C/C=C/C=C/C=C/C=C/C=C/[C@H](O[C@@H]2O[C@H](C)[C@@H](O)[C@H](N)[C@@H]2O)C[C@@H]2O[C@](O)(C[C@@H](O)C[C@@H](O)[C@H](O)CC[C@@H](O)C[C@@H](O)CC(=O)O[C@H]1C)C[C@H](O)[C@H]2C(=O)O` [amphotericin-b]: the “inhibition” value is -1.99% (inactive).
Consider `C[C@]1(O)C[C@@H](c2nc(-c3ccc4ccc(-c5ccccc5)nc4c3)c3c(N)nccn32)C1` [linsitinib], for which the “inhibition” value was -1.12% (inactive).
In the case of `CC/C(=C(/CC)c1ccc(OP(=O)(O)O)cc1)c1ccc(OP(=O)(O)O)cc1` [fosfestrol], the “inhibition” value is -0.95% (inactive).
On to `C=C[C@@](C)(/C=C/c1ccc(O)cc1)CCC=C(C)C` [bakuchiol], for which the “inhibition” value is 0.23% (inactive).
The value for `CC(C)[N+](C)(CCC(C(N)=O)(c1ccccc1)c1ccccc1)C(C)C` [isopropamide-iodide] was 2.29% (inactive); that for `CN(C)CCc1c[nH]c2ccc(Cn3cncn3)cc12` [rizatriptan] was -1.66% (inactive).
Consider `Cc1cc(Nc2ncc(Cl)c(Nc3ccccc3S(=O)(=O)C(C)C)n2)c(OC(C)C)cc1C1CCNCC1` [ceritinib], for which the “inhibition” value is 2.17% (inactive).
Turning to `CCCCCCCCCC(=O)OCCN1CCN(CCCN2c3ccccc3Sc3ccc(C(F)(F)F)cc32)CC1` [fluphenazine-decanoate], the “inhibition” value is -8.72% (inactive).
Regarding `Clc1ccc2c(NCCNc3ccnc4cc(Cl)ccc34)ccnc2c1`, the “inhibition” value was 5.21% (inactive).
For the molecule `CC(O)(C(=O)Nc1ccc(S(=O)(=O)c2ccccc2)cc1)C(F)(F)F` (stereo not given), the “inhibition” value is 2.14% (inactive).
For `Cn1c(=O)c2c(ncn2CC2OCCO2)n(C)c1=O` [doxofylline], the “inhibition” value is -0.01% (inactive).
As for `CN1C[C@@H]2CN(c3ccc(-c4ccccc4)nn3)C[C@@H]2C1`, the “inhibition” value was 0.67% (inactive).
For `CSCC1CN(/N=C/c2ccc([N+](=O)[O-])o2)C(=O)O1` (stereo not given) [inimur] the value was 2.9% (inactive).
On to `NCCCC[C@H](NC(=O)[C@@H]1CCCN1C(=O)[C@@H]1CSSC[C@H](N)C(=O)N[C@@H](Cc2ccc(O)cc2)C(=O)N[C@@H](Cc2ccccc2)C(=O)N[C@@H](CCC(N)=O)C(=O)N[C@@H](CC(N)=O)C(=O)N1)C(=O)NCC(N)=O` [lypressin], for which the “inhibition” value was 3.33% (inactive).
As for `CCCCC/C=C\C/C=C\CCCCCCCC(=O)NCCCC(=O)O` [GABA-linoleamide], the “inhibition” value is 1.92% (inactive).
For the molecule `CCCCCCCCCCOc1cc2c(O)c(C(=O)OCC)cnc2cc1OCC` [decoquinate], the “inhibition” value was -1.59% (inactive).
For `NC(=O)c1nc(F)cnc1O` [favipiravir] the value was -0.79% (inactive).
For the molecule `Cc1ncc(COP(=O)([O-])[O-])c(CN(CCN(CC(=O)O)Cc2c(COP(=O)([O-])O)cnc(C)c2O)CC(=O)O)c1O.[Mn].[Na+].[Na+].[Na+]` [Mangafodipir (trisodium)], the “inhibition” value was -2.65% (inactive).
For `O=C(c1ccc(F)cc1)C1CCN(CCn2c(=O)[nH]c3ccccc3c2=O)CC1` [ketanserin] the value was -0.25% (inactive); for `Cc1ccc(Cl)c(OCC(O)CNC(C)(C)C)c1` (stereo not given) [bupranolol], -5.32% (inactive).
Consider `Cc1c(Cl)cccc1S(=O)(=O)Nc1nc(CC(=O)N2CCN(C)CC2)cs1`, for which the “inhibition” value was -1.13% (inactive).
Turning to `C[C@@H](O)[C@H]1C(=O)N2C(C(=O)[O-])=C(SC3Cn4cnc[n+]4C3)[C@H](C)[C@H]12` (stereo not given in full) [biapenem], the “inhibition” value was 0.1% (inactive).
With `O=S(=O)(/N=C/c1c(O)ccc2ccccc12)c1cccs1`, the “inhibition” value is 1.59% (inactive).
In the case of `O=C(CCCCCCC(=O)Nc1cccnc1)NO` [pyroxamide], the “inhibition” value was 0.72% (inactive).
As for `CCOC(=O)[C@@H](N)Cc1ccc(-c2cc(O[C@H](c3ccc(Cl)cc3-n3ccc(C)n3)C(F)(F)F)nc(N)n2)cc1` [telotristat-ethyl], the “inhibition” value is -1.08% (inactive).
On to `CC(NCCC(c1ccccc1)c1ccccc1)c1ccccc1` (stereo not given) [fendiline], for which the “inhibition” value was -0.68% (inactive).
The value for `Nc1ncc(Cc2ccc(Br)cc2)s1` was 2.74% (inactive); that for `CO/N=C(\C(=O)N[C@@H]1C(=O)N2C(C(=O)O)=C(Cn3ccc(=N)n3CCO)CS[C@H]12)c1csc(N)n1` [Cefoselis sulfate] was -1.18% (inactive).

Source of the values: the supplement of paper PMC13380429.
